Records with an inconclusive call do not appear. Calls of active or inactive are those of the source. Calls come from the whole dose curve; as a rule, active = well fitted curve in the direction sought with a large enough effect in the repeat runs; inconclusive = weak or mixed curves; inactive = no such curve, though single readings can be large; an effect the other way counts as inactive or inconclusive.
What was measured:
[1] = target: Nuclear receptor subfamily 1 group I member 2 (Homo sapiens) (UniProt O75469); experiment: Human pregnane X receptor (PXR) small molecule agonists, qHTS assay (AID 1346982); note: nearly all actives have a fitted effect of over 35% in size; note: potency is the fitted concentration of half-maximal effect
Chain of Nuclear receptor subfamily 1 group I member 2 (Homo sapiens) (O75469 whole entry, looked up): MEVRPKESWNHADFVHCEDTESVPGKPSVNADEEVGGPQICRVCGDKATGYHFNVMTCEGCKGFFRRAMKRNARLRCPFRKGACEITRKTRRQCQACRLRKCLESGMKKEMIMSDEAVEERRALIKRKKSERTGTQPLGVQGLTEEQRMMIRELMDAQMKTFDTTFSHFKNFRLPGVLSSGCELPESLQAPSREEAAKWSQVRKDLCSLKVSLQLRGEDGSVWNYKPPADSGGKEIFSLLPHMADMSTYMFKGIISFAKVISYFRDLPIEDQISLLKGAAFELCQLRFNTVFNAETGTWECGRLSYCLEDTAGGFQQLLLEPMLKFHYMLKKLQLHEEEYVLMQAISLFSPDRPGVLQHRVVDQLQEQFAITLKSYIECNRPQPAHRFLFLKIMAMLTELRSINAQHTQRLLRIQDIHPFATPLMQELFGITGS
Outline: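 Luminescence (ONE-Glo, 30 min RT) after 24 hr compound exposure of PXR-Luc HepG2 cells; cells rested 5 hr post-plating in 5% charcoal-stripped FBS medium.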

[2] = target: Cytochrome P450 2D6 (Homo sapiens) (UniProt P10635); experiment: Cytochrome P450 Family 2 Subfamily D Member 6 (CYP2D6) small molecule antagonists: luciferase reporter qHTS assay (AID 1671196); note: nearly all actives have a fitted effect of over 50% in size; note: potency is the fitted concentration of half-maximal effect; for activity change, negative = inhibition: series mostly up to about 120 µM
Chain of Cytochrome P450 2D6 (Homo sapiens) (P10635 whole entry, looked up): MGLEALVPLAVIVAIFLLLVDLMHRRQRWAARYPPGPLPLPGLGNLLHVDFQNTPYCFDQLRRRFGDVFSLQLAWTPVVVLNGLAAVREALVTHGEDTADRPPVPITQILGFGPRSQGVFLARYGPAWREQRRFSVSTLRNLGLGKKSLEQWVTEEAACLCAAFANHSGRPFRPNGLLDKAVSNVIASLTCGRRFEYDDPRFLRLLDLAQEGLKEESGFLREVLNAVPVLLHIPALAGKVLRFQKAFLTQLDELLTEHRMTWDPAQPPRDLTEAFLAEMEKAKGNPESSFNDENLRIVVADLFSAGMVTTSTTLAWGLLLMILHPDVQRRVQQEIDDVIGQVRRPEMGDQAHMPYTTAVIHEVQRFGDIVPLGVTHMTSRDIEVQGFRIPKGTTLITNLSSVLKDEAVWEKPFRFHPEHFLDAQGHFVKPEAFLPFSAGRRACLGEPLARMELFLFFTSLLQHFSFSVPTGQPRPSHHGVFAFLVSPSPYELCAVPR
Outline: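 Inhibition of CYP2D6 was gauged by loss of luminescence, since light produced tracks the luciferin generated from a proluciferin substrate. A 10 min room-temperature preincubation preceded 1 h NADPH-supported turnover.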

[3] = target: Cytochrome P450 2C19 (Homo sapiens) (UniProt P33261); experiment: Cytochrome P450 Family 2 Subfamily C Member 19 (CYP2C19) small molecule antagonists: luciferase reporter qHTS assay (AID 1671197); note: nearly all actives have a fitted effect of over 65% in size; note: potency is the fitted concentration of half-maximal effect; for activity change, negative = inhibition: series mostly up to about 120 µM
Chain of Cytochrome P450 2C19 (Homo sapiens) (P33261 whole entry, looked up): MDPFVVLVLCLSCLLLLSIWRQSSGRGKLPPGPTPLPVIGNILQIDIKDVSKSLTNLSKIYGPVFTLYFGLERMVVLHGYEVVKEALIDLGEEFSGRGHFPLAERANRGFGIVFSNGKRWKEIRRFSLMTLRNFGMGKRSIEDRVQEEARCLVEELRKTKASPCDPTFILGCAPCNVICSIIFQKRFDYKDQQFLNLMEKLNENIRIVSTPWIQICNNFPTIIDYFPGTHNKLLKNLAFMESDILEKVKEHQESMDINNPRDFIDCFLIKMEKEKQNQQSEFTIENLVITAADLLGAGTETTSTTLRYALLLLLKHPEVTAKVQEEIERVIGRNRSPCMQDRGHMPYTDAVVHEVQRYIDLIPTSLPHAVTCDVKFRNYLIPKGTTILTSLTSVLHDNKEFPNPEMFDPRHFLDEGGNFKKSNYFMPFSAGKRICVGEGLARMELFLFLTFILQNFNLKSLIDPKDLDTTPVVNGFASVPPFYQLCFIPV
Outline: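 Light output is proportional to CYP2C19 activity: proluciferin substrate is converted to luciferin, then detected by a luciferin detection reagent that also stops the 1 h, 37C NADPH-driven reaction. Ketoconazole serves as positive control.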

[4] = target: Cytochrome P450 2C9 (Homo sapiens) (UniProt P11712); experiment: Cytochrome P450 Family 2 Subfamily C Member 9 (CYP2C9) small molecule antagonists: luciferase reporter qHTS assay (AID 1671198); note: nearly all actives have a fitted effect of over 50% in size; note: potency is the fitted concentration of half-maximal effect; for activity change, negative = inhibition: series mostly up to about 120 µM
Chain of Cytochrome P450 2C9 (Homo sapiens) (P11712 whole entry, looked up): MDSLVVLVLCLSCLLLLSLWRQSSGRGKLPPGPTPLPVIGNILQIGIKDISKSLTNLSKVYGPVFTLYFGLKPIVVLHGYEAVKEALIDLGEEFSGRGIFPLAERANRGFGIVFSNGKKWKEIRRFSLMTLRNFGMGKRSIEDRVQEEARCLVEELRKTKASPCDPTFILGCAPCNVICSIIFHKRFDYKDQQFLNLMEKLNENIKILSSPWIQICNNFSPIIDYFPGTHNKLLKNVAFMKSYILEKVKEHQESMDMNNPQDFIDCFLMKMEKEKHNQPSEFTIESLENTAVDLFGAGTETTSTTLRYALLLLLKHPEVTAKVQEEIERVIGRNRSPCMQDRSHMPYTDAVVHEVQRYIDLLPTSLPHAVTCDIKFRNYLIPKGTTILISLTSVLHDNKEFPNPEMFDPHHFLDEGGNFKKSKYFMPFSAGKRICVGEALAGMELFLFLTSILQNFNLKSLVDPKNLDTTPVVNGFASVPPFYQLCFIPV
Outline: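 CYP2C9 activity was measured with a P450-Glo proluciferin substrate. Enzyme–substrate mix was held with compound for 10 min at room temperature, then NADPH regeneration solution was added for 1 h at 37C. Luciferin product was read as luminescence.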

[5] = target: Cytochrome P450 1A2 (Homo sapiens) (UniProt P05177); experiment: Cytochrome P450 Family 1 Subfamily A Member 2 (CYP1A2) small molecule antagonists: luciferase reporter qHTS assay (AID 1671199); note: nearly all actives have a fitted effect of over 50% in size; note: potency is the fitted concentration of half-maximal effect; for activity change, negative = inhibition: series mostly up to about 120 µM
Chain of Cytochrome P450 1A2 (Homo sapiens) (P05177 whole entry, looked up): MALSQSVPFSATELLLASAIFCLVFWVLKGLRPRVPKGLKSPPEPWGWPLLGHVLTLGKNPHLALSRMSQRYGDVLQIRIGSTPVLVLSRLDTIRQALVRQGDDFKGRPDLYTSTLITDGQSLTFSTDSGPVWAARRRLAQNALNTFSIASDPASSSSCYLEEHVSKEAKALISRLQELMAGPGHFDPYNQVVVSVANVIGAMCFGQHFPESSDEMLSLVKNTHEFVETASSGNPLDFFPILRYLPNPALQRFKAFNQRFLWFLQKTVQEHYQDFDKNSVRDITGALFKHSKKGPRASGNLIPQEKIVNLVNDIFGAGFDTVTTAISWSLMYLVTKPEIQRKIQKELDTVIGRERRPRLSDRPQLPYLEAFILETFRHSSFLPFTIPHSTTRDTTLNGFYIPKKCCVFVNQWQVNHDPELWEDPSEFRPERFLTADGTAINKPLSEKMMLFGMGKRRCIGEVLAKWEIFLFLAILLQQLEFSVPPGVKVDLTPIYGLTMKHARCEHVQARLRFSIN
Outline: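 Signal from luciferin formed by CYP1A2 from a proluciferin substrate is read as luminescence, expressed in relative luminescence units. Compounds sit with enzyme 10 min, NADPH-driven reaction runs 1 h, all at room temperature.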

[6] = target: Voltage-gated inwardly rectifying potassium channel KCNH2 (Homo sapiens) (UniProt Q12809); experiment: Human Ether-a-go-go-Related Gene (hERG) channel small molecule antagonists: fluorescence cell-based qHTS assay (AID 1671200); note: nearly all actives have a fitted effect of over 50% in size; note: potency is the fitted concentration of half-maximal effect;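 for activity change, negative = inhibition: hERG-expressing U2OS cells given a thallium stimulus after FluxOR II dye loading; series mostly up to about 77 µM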
Chain of Voltage-gated inwardly rectifying potassium channel KCNH2 (Homo sapiens) (Q12809 whole entry, looked up): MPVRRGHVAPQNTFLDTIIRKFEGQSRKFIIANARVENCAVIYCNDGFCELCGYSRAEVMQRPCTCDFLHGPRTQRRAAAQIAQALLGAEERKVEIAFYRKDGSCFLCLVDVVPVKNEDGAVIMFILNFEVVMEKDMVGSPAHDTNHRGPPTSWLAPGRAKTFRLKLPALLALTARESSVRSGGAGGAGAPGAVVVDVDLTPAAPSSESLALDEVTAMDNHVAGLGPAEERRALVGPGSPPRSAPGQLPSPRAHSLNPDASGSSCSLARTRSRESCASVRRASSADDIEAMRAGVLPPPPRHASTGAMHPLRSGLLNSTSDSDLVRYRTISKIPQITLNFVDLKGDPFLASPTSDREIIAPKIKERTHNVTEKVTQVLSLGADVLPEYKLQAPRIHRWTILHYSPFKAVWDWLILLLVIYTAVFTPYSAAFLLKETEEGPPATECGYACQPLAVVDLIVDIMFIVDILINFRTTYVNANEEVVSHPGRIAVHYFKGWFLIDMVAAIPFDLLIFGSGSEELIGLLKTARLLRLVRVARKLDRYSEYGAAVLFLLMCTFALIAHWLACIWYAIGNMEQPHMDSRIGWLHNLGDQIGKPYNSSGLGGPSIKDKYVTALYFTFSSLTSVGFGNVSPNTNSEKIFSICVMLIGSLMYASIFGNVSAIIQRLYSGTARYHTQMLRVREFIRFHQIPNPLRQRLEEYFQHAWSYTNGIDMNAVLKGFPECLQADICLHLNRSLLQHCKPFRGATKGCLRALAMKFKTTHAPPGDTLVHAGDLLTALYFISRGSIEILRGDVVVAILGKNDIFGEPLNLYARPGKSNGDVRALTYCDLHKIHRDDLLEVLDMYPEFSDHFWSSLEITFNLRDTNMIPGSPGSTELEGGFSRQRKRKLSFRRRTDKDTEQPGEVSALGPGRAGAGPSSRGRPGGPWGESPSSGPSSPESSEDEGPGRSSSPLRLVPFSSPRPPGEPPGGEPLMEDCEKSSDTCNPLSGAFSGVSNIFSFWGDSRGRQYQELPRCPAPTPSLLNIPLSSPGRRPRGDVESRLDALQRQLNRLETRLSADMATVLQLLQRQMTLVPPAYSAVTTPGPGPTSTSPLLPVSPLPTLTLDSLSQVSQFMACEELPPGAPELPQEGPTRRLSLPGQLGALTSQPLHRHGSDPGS
Outline: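 Quantitative HTS in hERG-U2OS cells: thallium entry through the channel reports activity, read as continuous 480/540 nm fluorescence over 2 min after stimulus addition.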

[7] = target: Cytochrome P450 3A4 (Homo sapiens) (UniProt P08684); experiment: Cytochrome P450 Family 3 Subfamily A Member 4 (CYP3A4) small molecule antagonists: luciferase reporter qHTS assay (AID 1671201); note: nearly all actives have a fitted effect of over 50% in size; note: potency is the fitted concentration of half-maximal effect; for activity change, negative = inhibition: series mostly up to about 120 µM
Chain of Cytochrome P450 3A4 (Homo sapiens) (P08684 whole entry, looked up): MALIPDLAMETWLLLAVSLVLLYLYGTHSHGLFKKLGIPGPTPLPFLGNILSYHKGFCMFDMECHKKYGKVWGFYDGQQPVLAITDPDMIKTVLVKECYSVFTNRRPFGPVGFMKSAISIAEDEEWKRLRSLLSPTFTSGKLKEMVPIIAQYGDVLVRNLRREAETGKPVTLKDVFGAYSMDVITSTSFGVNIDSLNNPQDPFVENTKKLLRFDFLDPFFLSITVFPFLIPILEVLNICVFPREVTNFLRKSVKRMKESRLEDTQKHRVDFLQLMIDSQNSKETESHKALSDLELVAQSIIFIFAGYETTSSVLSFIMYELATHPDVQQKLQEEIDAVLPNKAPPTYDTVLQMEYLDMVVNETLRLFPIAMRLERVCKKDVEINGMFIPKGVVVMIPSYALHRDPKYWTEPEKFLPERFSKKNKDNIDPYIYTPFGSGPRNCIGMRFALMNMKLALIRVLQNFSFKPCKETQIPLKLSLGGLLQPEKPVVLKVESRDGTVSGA
Outline: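 Inhibition of CYP3A4 is measured as loss of light: the enzyme converts a proluciferin substrate to luciferin, detected luminescently. Reaction ran 1 h at room temperature with NADPH regeneration after a 10 min compound preincubation.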

[8] = target: Nuclear receptor subfamily 1 group I member 2 (Homo sapiens) (UniProt O75469); experiment: CYP3A4 induction through human pregnane X receptor (PXR) by small molecules, qHTS assay (AID 1346984); note: nearly all actives have a fitted effect of over 40% in size; note: potency is the fitted concentration of half-maximal effect
Outline: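 DPX-2 reporter cells; 24h cpd, 37C; Luciferin-IPA 3uM final x3h; One-Glo 30 min RT; lumi read.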

[9] = target: Nuclear receptor subfamily 1 group I member 2 (Homo sapiens) (UniProt O75469); experiment: Human pregnane X receptor (PXR) activation by small molecules, qHTS assay (AID 1346985); note: nearly all actives have a fitted effect of over 40% in size
Outline: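 DPX-2 cells (HepG2 co-transfected with a PXR response element and a CYP3A4-promoter luciferase construct) were seeded at 2,000 per well, rested 5 hr at 37C, then exposed to DMSO-dissolved compounds for 24 hr. Activation was read as luciferase luminescence.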

[10] = target: Nuclear receptor subfamily 1 group I member 2 (Rattus norvegicus) (UniProt Q9R1A7); experiment: Rat pregnane X receptor (rPXR) activation by small molecules, qHTS assay (AID 1346983); conditions: rPXR luciferase reporter cells, One-Glo luminescence, 24 h; max activation: stronger effect = higher value; note: nearly all actives have a fitted effect of over 20% in size; note: potency is the fitted concentration of half-maximal effect
Chain of Nuclear receptor subfamily 1 group I member 2 (Rattus norvegicus) (Q9R1A7 whole entry, looked up): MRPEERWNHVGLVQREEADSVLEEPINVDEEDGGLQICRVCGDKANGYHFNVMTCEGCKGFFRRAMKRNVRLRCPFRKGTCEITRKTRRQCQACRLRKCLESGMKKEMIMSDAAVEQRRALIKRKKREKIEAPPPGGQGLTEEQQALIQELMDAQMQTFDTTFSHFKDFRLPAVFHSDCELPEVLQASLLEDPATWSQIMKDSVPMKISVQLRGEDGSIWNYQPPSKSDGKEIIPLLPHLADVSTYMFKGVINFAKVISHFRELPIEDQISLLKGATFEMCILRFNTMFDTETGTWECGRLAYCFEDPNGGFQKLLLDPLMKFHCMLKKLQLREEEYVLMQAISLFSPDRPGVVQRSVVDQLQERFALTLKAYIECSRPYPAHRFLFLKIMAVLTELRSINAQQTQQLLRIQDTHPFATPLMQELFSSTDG
Outline: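 Cell-based rPXR luciferase reporter assay, 2,000 cells per well, rested 5hr at 37 C before compound addition in DMSO, then 24 hr at 37 C. One-Glo reagent was added and luminescence read after 30 min at room temperature.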
% is set by controls: 0 for no effect and ±100 for the full control effect.

C/C=C/C(=O)OCC(C)C
inactive: Potency [1] | Potency [2] | Potency [3] | Potency [4] | Potency [5] | Potency [6] | Potency [7]

C=C[Si](C)(C)Cl
inactive: activation [1] 4.97% [at 8.39 µM] | activity change, negative = inhibition [2] 0.847% [at 10.5 µM] | activity change, negative = inhibition [3] -15.5% [at 10.5 µM] | activity change, negative = inhibition [4] -1.65% [at 10.5 µM] | activity change, negative = inhibition [5] -9.04% [at 10.5 µM] | activity change, negative = inhibition [6] -2.91% [at 6.97 µM] | activity change, negative = inhibition [7] 0.89% [at 10.5 µM]

[Cl][Dy]([Cl])[Cl]
inactive: Potency [1] | Potency [2] | Potency [3] | Potency [4] | Potency [5] | Potency [6]

O=C(O)C[C@H](O)C[C@H](O)/C=C/c1c(C2CC2)nc2ccccc2c1-c1ccc(F)cc1
inactive: activation [1] 12.4% [at 19 µM] | Potency [9] | activity change, negative = inhibition [2] -0.811% [at 23.6 µM] | activity change, negative = inhibition [3] 11.6% [at 23.6 µM] | activity change, negative = inhibition [5] -11.8% [at 23.6 µM] | activity change, negative = inhibition [6] 2.63% [at 15.8 µM] | activity change, negative = inhibition [7] -3.86% [at 23.6 µM]
active: Potency [8] 14.1 µM

CCCCCCCCCCCCCCCCC(C(=O)O)C(O)(CC(=O)O)C(=O)O (configuration not stated)
active: Potency [2] 34.7 µM
inactive: Potency [1] | max activation [10] -2.33% | Potency [8] | Potency [9] | Potency [3] | Potency [4] | Potency [5] | Potency [6] | Potency [7]

Clc1nc(C(Cl)(Cl)Cl)c(Cl)c(Cl)c1Cl
active: Potency [2] 31.7 µM | Potency [3] 31.7 µM | Potency [4] 35.6 µM | Potency [5] 2.52 µM | Potency [6] 49 µM | Potency [7] 3.99 µM
inactive: Potency [1]

C[C@H]1O[C@@H](O[C@H]2CC[C@@]3(C)[C@H](CC[C@@H]4[C@@H]3C[C@@H](O)[C@]3(C)[C@@H](C5=CC(=O)OC5)CC[C@]43O)C2)C[C@H](O)[C@@H]1O[C@H]1C[C@H](O)[C@H](O[C@H]2C[C@H](O)[C@H](O[C@@H]3O[C@H](CO)[C@@H](O)[C@H](O)[C@H]3O)[C@@H](C)O2)[C@@H](C)O1
inactive: Potency [1] | Potency [8] | Potency [9] | Potency [2] | Potency [3] | Potency [6] | Potency [7]

c1ccc(-c2nc3ccccc3[nH]2)cc1
inactive: Potency [6]
active: Potency [1] 9.69 µM | Potency [2] 31.7 µM | Potency [3] 35.6 µM | Potency [4] 35.6 µM | Potency [5] 7.1 µM

CCCCCN=C(N)N/N=C/c1c[nH]c2ccc(OC)cc12
active: Potency [5] 4.9 µM | Potency [6] 10.7 µM
inactive: Potency [1] | max activation [10] -0.704% | Potency [8] | Potency [2] | Potency [3] | Potency [7]

Oc1cccc2c(O)cccc12
inactive: Potency [6]
active: Potency [1] 54.5 µM | Potency [2] 39.9 µM | Potency [3] 17.8 µM | Potency [4] 22.4 µM | Potency [5] 22.4 µM

CN1CCN(C)CC1
inactive: Potency [1] | Potency [2] | Potency [3] | Potency [4] | Potency [5] | Potency [6] | Potency [7]

CC1(C)[C@H]2CC[C@]1(C)C(=O)C2
inactive: Potency [1] | Potency [2] | Potency [3] | Potency [4] | Potency [5] | Potency [6] | Potency [7]

COc1cc(/C=C/C(=O)CC(=O)/C=C/c2ccc(O)c(OC)c2)ccc1O
inactive: max activation [10] 8.99% | Potency [8] | Potency [9]
active: Potency [1] 24.5 µM | Potency [2] 35.8 µM | Potency [3] 10.1 µM | Potency [5] 31.9 µM | Potency [7] 10.1 µM

Cc1ccc(C2OC[C@@H]3OC(c4ccc(C)cc4)O[C@H]([C@H](O)CO)[C@@H]3O2)cc1 (some centres not stated)
inactive: Potency [1] | Potency [2] | Potency [4] | Potency [5] | Potency [6]
active: Potency [3] 6.33 µM

CN(C/C=C/c1ccccc1)Cc1cccc2ccccc12
inactive: Potency [1] | Potency [8] | Potency [7]
active: Potency [2] 0.977 µM | Potency [3] 3.89 µM | Potency [5] 12.9 µM | Potency [6] 2.39 µM

O=C1OC2(c3ccccc31)c1ccc(O)c(Br)c1Oc1c2ccc(O)c1Br
active: Potency [3] 89.4 µM | Potency [4] 63.3 µM | Potency [6] 34.7 µM
inactive: Potency [1] | Potency [2] | Potency [5] | Potency [7]

CCCCCCCCSCc1cc(C)c(O)c(CSCCCCCCCC)c1
active: Potency [2] 5.03 µM | Potency [3] 7.1 µM | Potency [4] 8.94 µM | Potency [5] 25.2 µM
inactive: Potency [1] | Potency [6] | Potency [7]

NCc1cccc(C2CCN(C(=O)c3ccc(C#Cc4ccccc4F)o3)CC2)c1
inactive: Potency [1]
active: Potency [2] 20 µM | Potency [3] 2 µM | Potency [4] 0.071 µM | Potency [5] 71 µM | Potency [6] 11 µM | Potency [7] 5.64 µM

C=C1CC[C@H]2O[C@]2(C)CC[C@@H]2[C@@H]1CC2(C)C
inactive: Potency [1] | Potency [2] | Potency [3] | Potency [4] | Potency [5] | Potency [6] | Potency [7]

C=C1C(CCl)(CCl)C2(Cl)C(Cl)C(Cl)C1(Cl)C2(Cl)Cl (configuration not stated)
active: Potency [1] 8.53 µM | Potency [10] 11.2 µM | Potency [2] 44.3 µM | Potency [3] 1.76 µM | Potency [6] 43.1 µM | Potency [7] 0.991 µM
inactive: Potency [8]

O=[N+]([O-])c1ccc(O)c2ncccc12
active: Potency [1] 29.8 µM | Potency [4] 38.9 µM
inactive: max activation [10] -6.55% | Potency [8] | Potency [2] | Potency [3] | Potency [5] | Potency [6]

COc1cc(C(C)C)ccc1C
inactive: activation [1] -14.1% [at 19 µM] | activity change, negative = inhibition [2] -6.69% [at 23.6 µM] | activity change, negative = inhibition [3] -21% [at 23.6 µM] | activity change, negative = inhibition [4] -6.13% [at 23.6 µM] | activity change, negative = inhibition [5] -17.4% [at 23.6 µM] | activity change, negative = inhibition [6] -1.11% [at 15.8 µM] | activity change, negative = inhibition [7] -0.0855% [at 23.6 µM]
